# ChEMBL document CHEMBL3988442, “University of Dundee, Small-Polar-MMV Screening Library” (2021)
# The campaign covered roughly 69,000 compounds. About 1,000 (1.4%) showed an effect of 50% or more. The sample holds strong results, similar compounds and a random draw of the others, so the mix is not that of the screen.
# System: Leishmania donovani
# Assay: Leishmania intramacrophage assay
# Assay type: functional, organism-based
# Parameters: scale not given: in the data most compounds retested in dose-response had high values
smiles,measurement,setting,value
CCCc1nc(CN(CC)C(=O)c2ccc3ncsc3c2)no1,Percent Effect,"30.3 µM, […]",-29.17%
COc1ccc(-c2nccn2CC(O)CN2CCCC2)c(F)c1 (stereo not drawn),Percent Effect,"30.3 µM, […]",5.05%
COc1ccc2cnn(CC(=O)NC3CCCCC3)c(=O)c2c1OC,Percent Effect,"30.3 µM, […]",14.43%
CNS(=O)(=O)CCn1cc(-c2ccc(OC)c(OC)c2)nn1,Percent Effect,"30.3 µM, […]",27.44%
CCn1cc2c(n1)C(COC)CN(C(=O)COc1ccccc1C)C2 (stereo not drawn),Percent Effect,"30 µM, 30.03 µM",-0.4533%
CC(C)c1ncncc1C(=O)N1CCN(Cc2ccccn2)CC1,Percent Effect,30 µM,24.52%
NC(=O)c1cccc(OCC(=O)NS(=O)(=O)c2ccc3c(c2)CCC3)c1,Percent Effect,30 µM,8.199%
Cc1nn(C)c(N2CCOCC2)c1CNC1COc2ccccc2C1 (stereo not drawn),Percent Effect,30 µM,6.69%
CC(=O)NCCCc1ncnn1-c1cccc(Cl)c1,Percent Effect,"30.3 µM, […]",-4.184%
O=C(NCC(=O)N1CCCc2ccccc21)c1c(O)cc(F)cc1F,Percent Effect,30 µM,16.08%
O=C(NCCC(=O)N1CCCc2ccccc21)c1c(O)cc(F)cc1F,Percent Effect,"30 µM, 30.03 µM",50.32%
O=C(NCCC(=O)N1CCCc2ccccc21)c1c(F)cccc1F,Percent Effect,30 µM,15.29%
Cc1ccc(CN2C[C@@H]3[C@@H](C(=O)NCC(C)C)CCS(=O)(=O)[C@@H]3C2)cc1.O=C(O)C(F)(F)F,Percent Effect,"30.3 µM, […]",-6.029%
CCc1nnc(SCC(=O)Nc2cc(C(C)(C)C)nn2C)[nH]1,Percent Effect,"30.3 µM, […]",21.82%
CCc1cc(NC2CCN(CC(N)=O)CC2)nc(N2CCCCC2)n1,Percent Effect,"30.3 µM, […]",55.44%
CCc1cc(NC2CCS(=O)(=O)CC2)nc(N2CCCCC2)n1,Percent Effect,"30.3 µM, […]",-6.887%
CCc1cc(NCC(N)=O)nc(N2CCCCC2)n1,Percent Effect,"30.3 µM, […]",21.93%
COC(=O)c1sccc1CN1CCN(C(=O)c2ccc(C)o2)CC1,Percent Effect,"30.3 µM, […]",23.22%
CCc1ccsc1C(=O)N1CCN(C(=O)c2ccc(C)o2)CC1,Percent Effect,"30.3 µM, […]",56.23%
CCc1ccsc1C(=O)N1CCS(=O)(=O)CC1,Percent Effect,"30.3 µM, […]",9.315%
O=C(c1ccc2[nH]c(=O)[nH]c2c1)N1CCC(Nc2cccnn2)CC1,Percent Effect,30 µM,-0.4678%
c1cc(NCc2ccsc2)cc(-c2nnc[nH]2)c1,Percent Effect,"30.3 µM, […]",34.15%
Oc1c(F)cc(CNc2cccc(-c3nnc[nH]3)c2)cc1F,Percent Effect,"30.3 µM, […]",16.51%
Oc1ccc(Br)c(CNc2cccc(-c3nnc[nH]3)c2)c1,Percent Effect,"30.3 µM, […]",51.72%
CN(CCO)C(=O)Nc1ccn(-c2cccc(C(F)(F)F)c2)n1,Percent Effect,"30.3 µM, […]",13.55%
Cc1nc2n(n1)CC(NCc1csc(-c3ccsc3)n1)CC2 (stereo not drawn),Percent Effect,30 µM,1.329%
O=C(NC[C@H]1OC[C@@H](NC2COC2)[C@@H]1O)c1cccs1,Percent Effect,"30.3 µM, […]",17.79%
Cc1ccc2c(c1)C(=O)NCC1(CCN(C(=O)c3cc(C)no3)CC1)O2,Percent Effect,"30.3 µM, […]",77.82%
Cc1ccc2c(c1)C(=O)NCC1(CCN(C(=O)c3ccccn3)CC1)O2,Percent Effect,"30.3 µM, […]",39.06%
Cc1ccc2c(c1)C(=O)NCC1(CCN(C(=O)c3ccnn3C)CC1)O2,Percent Effect,"30.3 µM, […]",23.56%
Cc1cccc(C)c1OC1CN(C(=O)C2CC(=O)N(C(C)(C)C)C2)C1 (stereo not drawn),Percent Effect,"30.3 µM, […]",48.27%
CN1C(=O)C(c2ccccc2)CC12CCN(CCN)CC2 (stereo not drawn),Percent Effect,"30.3 µM, […]",16.5%
CCc1cc(NCCCN(C)C2CCCC2)ncn1,Percent Effect,"30.3 µM, […]",22.72%
CCc1cc(NCCCOC2CCCC2)ncn1,Percent Effect,"30.3 µM, […]",51.18%
CCc1cc(NCCCOC2CCN(C)CC2)ncn1,Percent Effect,"30.3 µM, […]",-6.301%
Cn1ccc(CN2CCC3(CCCN3CC3CC3)CC2)n1.O=C(O)C(F)(F)F.O=C(O)C(F)(F)F,Percent Effect,"30.3 µM, […]",41.38%
O=C(CC1CN(Cc2ccccc2)CCO1)NC1CCSCC1 (stereo not drawn),Percent Effect,"30.3 µM, […]",18.94%
Cc1ccc(CC(=O)N(C)CC2(O)CCN(c3ccccn3)C2)s1 (stereo not drawn),Percent Effect,"30 µM, 30.03 µM",24.75%
CC(=O)c1cnc(NCCN2CCCC(c3ccccc3)C2)nc1C (stereo not drawn),Percent Effect,"30.3 µM, […]",-39.73%
O=C(C1CCOC1)N1CCN(CC(F)(F)F)c2ccccc21 (stereo not drawn),Percent Effect,"30.3 µM, […]",25.18%
O=C(C1CCCOC1)N1CCN(CC(F)(F)F)c2ccccc21 (stereo not drawn),Percent Effect,"30.3 µM, […]",-20.84%
O=C(C1COCCO1)N1CCN(CC(F)(F)F)c2ccccc21 (stereo not drawn),Percent Effect,"30.3 µM, […]",56.8%
CC(C)(C)c1cc(CN2C[C@H]3CC[C@@H]2CN(Cc2cscn2)C3)n[nH]1,Percent Effect,"30.3 µM, […]",99.99%
CC(C)Cc1cc(CN2C[C@H]3CC[C@@H]2CN(Cc2cscn2)C3)n[nH]1,Percent Effect,"30.3 µM, […]",2.738%
CC(C)(C)c1cc(CN2C[C@@H]3CC[C@H](C2)N(Cc2ccccn2)C3)n[nH]1,Percent Effect,"30.3 µM, […]",9.516%
CCCc1n[nH]c(C2CN(C(=O)c3ccco3)CCO2)n1 (stereo not drawn),Percent Effect,"30 µM, 30.03 µM",22.5%
Cc1nc2c(c(NCCCN3CCOCC3)n1)CCN(C)C2,Percent Effect,"30.3 µM, […]",22.12%
CCN(CC)CCCNc1nc(C)nc2c1CCN(C)C2.O=C(O)CC(O)(CC(=O)O)C(=O)O,Percent Effect,"30.3 µM, […]",53.93%
Cc1nc2c(c(NCCN3CCOCC3)n1)CCN(C)C2,Percent Effect,"30.3 µM, […]",32.47%
Cc1nccc([C@H]2C[C@@H]3CCN(C(=O)c4c(C)noc4C)C[C@H]3O2)n1,Percent Effect,"30.3 µM, […]",16.88%
Cc1ccccc1OCCSc1nnc(CC2CCS(=O)(=O)C2)n1C (stereo not drawn),Percent Effect,"30.3 µM, […]",22.12%
COCc1cc(N2CCOC(c3ccc(Cl)c(Cl)c3)C2)ncn1 (stereo not drawn),Percent Effect,"30.3 µM, […]",54.26%
COCc1cc(N2CCOC(c3ccc(Cl)cc3)C2)ncn1 (stereo not drawn),Percent Effect,"30.3 µM, […]",15.44%
COCc1cc(N2CCOC(c3ccc(F)cc3)C2)ncn1 (stereo not drawn),Percent Effect,"30.3 µM, […]",-18.01%
COc1ccc(-c2nc(CN3CCCC(OC)C3)c(C)o2)c(F)c1 (stereo not drawn),Percent Effect,"30.3 µM, […]",76%
CCCOC1CCCN(Cc2nc(-c3ccc(F)cc3F)oc2C)C1 (stereo not drawn),Percent Effect,"30.3 µM, […]",-16.44%
COCc1ncn(Cc2nc(-c3ccc(OC)cc3F)oc2C)n1,Percent Effect,"30.3 µM, […]",-35.79%
COc1cccc(CN(C(=O)Nc2nncs2)C2CCC(O)CC2)c1 (stereo not drawn),Percent Effect,"30.3 µM, […]",1.528%
O=C1NC2(CCN(C(=O)c3ccnnc3)CC2)CC1c1ccccc1 (stereo not drawn),Percent Effect,"30.3 µM, […]",21.04%
CCCN1CCC(Cc2noc(-c3ncccc3C)n2)CC1,Percent Effect,"30.3 µM, […]",17.75%
CCCN1CCC(Cc2noc(-c3cc4cccnc4nc3C)n2)CC1,Percent Effect,"30.3 µM, […]",32.81%
CCCN1CCC(Cc2noc(-c3cccnc3OC)n2)CC1,Percent Effect,"30.3 µM, […]",57.42%
CC(=O)c1ccccc1-c1nc(CC2CCN(C)CC2)no1,Percent Effect,"30.3 µM, […]",87.64%
CN1CCC(Cc2noc(-c3cccc4c3OCC4)n2)CC1,Percent Effect,"30.3 µM, […]",31.67%
COC(=O)c1cccc(-c2nc(CC3CCN(C)CC3)no2)c1,Percent Effect,"30.3 µM, […]",10.91%
CSCc1noc(CNC(=O)C2CCN(C3CCCCC3)CC2)n1,Percent Effect,"30.3 µM, […]",24%
Cc1noc(C)c1CN(C)c1ncnc2ccccc12,Percent Effect,"30.3 µM, […]",12.67%
CC(Cn1cc(Br)cn1)C(=O)Nc1ccc(Cl)cn1 (stereo not drawn),Percent Effect,"30.3 µM, […]",-88.88%
CC(C)c1nc(C2CCCN(C(=O)CCn3cncn3)C2)no1 (stereo not drawn),Percent Effect,30 µM,13.68%
O=C(Cc1ccc(F)cc1)NCCNc1cc(N2CCCC2)ncn1,Percent Effect,"30.3 µM, […]",-9.653%
CCN1CC(COC(=O)c2cc(Br)ccc2F)CC1=O (stereo not drawn),Percent Effect,"30.3 µM, […]",-7.569%
CCN1CC(COC(=O)c2ccc(Br)cc2F)CC1=O (stereo not drawn),Percent Effect,"30.3 µM, […]",87.43%
CCN1CC(COC(=O)c2ccc(N(C)C)cc2F)CC1=O (stereo not drawn),Percent Effect,"30.3 µM, […]",23.8%
COc1ccccc1CC(=O)N1CCCC1Cn1nc(C)cc1C (stereo not drawn),Percent Effect,"30.3 µM, […]",13.95%
O=C1O[C@@H]2CN(Cc3cccc(O)c3)C[C@@H]2N1CCCN1CCOCC1,Percent Effect,"30.3 µM, […]",8.802%
CCOc1ccc(Cl)c(C(=O)NC)n1,Percent Effect,30 µM,10.53%
O[C@@H]1C[C@@H](c2nc(-c3ccccc3)no2)N(CC2CCCCC2)C1,Percent Effect,"30.3 µM, […]",18.41%
COc1ccc(CN(C)C(=O)CSc2nnc(N)s2)c(OC)c1OC,Percent Effect,"30.3 µM, […]",28.05%
CCn1ccc(CN(C)C(=O)CSc2nnc(N)s2)n1,Percent Effect,"30.3 µM, […]",54.38%
COc1ccnc(CN(C)C(=O)CSc2nnc(N)s2)c1,Percent Effect,"30.3 µM, […]",23.55%
CC(C(=O)N1CCCCC1)N1CCN(c2ncc(Cl)cn2)CC1 (stereo not drawn),Percent Effect,"30.3 µM, […]",6.463%
CS(=O)(=O)C1CCN(S(=O)(=O)c2ccc(F)c(F)c2)CC1,Percent Effect,"30.3 µM, […]",-2.266%
Cc1cc(S(=O)(=O)N2CCC(S(C)(=O)=O)C2)ccc1F (stereo not drawn),Percent Effect,"30.3 µM, […]",24.83%
CS(=O)(=O)C1CCN(S(=O)(=O)c2ccc(F)c(F)c2)C1 (stereo not drawn),Percent Effect,"30.3 µM, […]",54.9%
O=C(NCc1ccccn1)N1CC=C(c2ccccc2)CC1,Percent Effect,"30.3 µM, […]",1.233%
COc1ccc(C(=O)N2CCN(c3cc(CCN)nc(C)n3)CC2)cc1,Percent Effect,"30.3 µM, […]",0.4639%
Cc1nc(N)nc(N2CCOc3ccc(CO)cc3C2)c1C,Percent Effect,"30.3 µM, […]",-5.312%
Cc1nc(C2CCN(C)CC2)cc(N2CCOc3ccc(Cl)cc3C2)n1,Percent Effect,"30.3 µM, […]",85.22%
Cc1nc(CCN)cc(N2CCC(O)(c3ccc(Cl)cc3)CC2)n1,Percent Effect,"30.3 µM, […]",77.75%
Cc1nc(CCN)cc(N2CCOc3ccc(Cl)cc3C2)n1,Percent Effect,"30.3 µM, […]",63.66%
Cc1nc(CN)cc(N2CCC(O)(c3ccc(Cl)cc3)CC2)n1,Percent Effect,"30.3 µM, […]",-13.57%
CCN(C)CC(=O)N1CCC(c2cc(N3CCOCC3)nc(C)n2)CC1,Percent Effect,"30.3 µM, […]",-5.475%
Cc1nc(CCN)cc(N2CCC(O)(c3ccccc3)C2)n1 (stereo not drawn),Percent Effect,"30.3 µM, […]",11.63%
Cc1nc(C2CCNCC2)cc(N2CCOc3ccccc3C2)n1,Percent Effect,"30.3 µM, […]",38.29%
COc1cc2nc(NCCNS(C)(=O)=O)cc(C)c2cc1OC,Percent Effect,"30.3 µM, […]",-28.24%
O=C(O)C(F)(F)F.O=C(O)C(F)(F)F.c1csc(CN2CCCC3(COCCN(Cc4c[nH]nn4)C3)C2)c1 (stereo not drawn),Percent Effect,"30.3 µM, […]",14.23%
Cc1ccccc1C1(C(=O)N2CCOC(C)C2)CCOCC1 (stereo not drawn),Percent Effect,"30.3 µM, […]",-3.571%
Cc1nc(CN(C)C2CCN(Cc3ccc(C(N)=O)cc3)C2)no1 (stereo not drawn),Percent Effect,30 µM,31.74%
Cc1cccc(S(=O)(=O)NC(=O)CN(C)Cc2ccccc2)c1,Percent Effect,"30.3 µM, […]",14.38%
Cc1ccccc1[C@@H]1CN(Cc2ccc(C(F)(F)F)nc2)C[C@H]1C(=O)O,Percent Effect,"30.3 µM, […]",13.27%
Fc1ccc(OCCNC2CCN(Cc3ccccn3)CC2)c(F)c1,Percent Effect,"30.3 µM, […]",52.55%
Fc1ccc(OCCNC2CCN(Cc3ccncc3)CC2)c(F)c1,Percent Effect,"30.3 µM, […]",39.31%
N#Cc1ccc(NC2CCN(Cc3ccccn3)CC2)c(F)c1,Percent Effect,"30.3 µM, […]",-12.41%
